Values joined by “and” are separate entries in the source; they are usually repeats but may differ in a detail not shown here. Equal entries are not always repeated. The campaign covered roughly 5,500 compounds. About 2,000 (36%) were called active. Not shown: some 18% with an inconclusive outcome. No stated cut-off is given here; in the data, active means normalized growth mostly below about 0.91 (no sharp cut-off); inconclusive means no clear call, values can overlap the other calls; inactive means mostly above about 0.92. The list shows a part of the results.
Assay: chemical genetic growth profiling, strain panel (AID 1159580);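 further: tested at 20 µM; growth read once vehicle control cultures reached saturation at 30 °C; 1 = growth at the plate median or of vehicle wells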
Settings: S. cerevisiae deletion strains, growth OD

Measured: normalized growth

O=C(O)C(O)C(O)C(=O)O (configuration not stated)
inactive: locus YAL013W, strain DEP1, stronger effect = lower value 0.974 | locus YAL021C, strain ccr4, stronger effect = lower value 1 | locus YAL026C, strain drs2, stronger effect = lower value 0.999 | locus YAL030W, strain snc1, stronger effect = lower value 1 | locus YBL061C, strain skt5, stronger effect = lower value 0.989 | locus YBR009C, strain hhf1, stronger effect = lower value 0.99 | locus YBR021W, strain FUR4, stronger effect = lower value 1.02 | locus YBR023C, strain chs3, stronger effect = lower value 0.989 | locus YBR171W, strain sec66, stronger effect = lower value 0.986 | locus YBR229C, strain ROT2, stronger effect = lower value 0.952 | locus YBR231C, strain swc5, stronger effect = lower value 0.996 | locus YBR279W, strain paf1, stronger effect = lower value 0.985 | locus YCL011C, strain gbp2, stronger effect = lower value 0.988 | locus YCL016C, strain dcc1, stronger effect = lower value 0.994 | locus YCL029C, strain bik1, stronger effect = lower value 0.985 | locus YCL061C, strain MRC1, stronger effect = lower value 0.997 | locus YCL069W, strain vba3, stronger effect = lower value 0.982 | locus YCR088W, strain abp1, stronger effect = lower value 0.992 | locus YDL005C, strain med2, stronger effect = lower value 0.984 | locus YDL035C, strain GPR1, stronger effect = lower value 0.996 | locus YDL040C, strain nat1, stronger effect = lower value 1.01 | locus YDL074C, strain BRE1, stronger effect = lower value 0.976 | locus YDL101C, strain DUN1, stronger effect = lower value 0.958 | locus YDL134C, strain PPH21, stronger effect = lower value 0.986 | locus YDL185W, strain tfp1, stronger effect = lower value 0.966 | locus YDL192W, strain arf1, stronger effect = lower value 0.985 | locus YDR001C, strain nth1, stronger effect = lower value 0.996 | locus YDR069C, strain doa4, stronger effect = lower value 0.99 | locus YDR101C, strain arx1, stronger effect = lower value 0.994 | locus YDR137W, strain rgp1, stronger effect = lower value 0.984 | locus YDR150W, strain NUM1, stronger effect = lower value 0.979 | locus YDR159W, strain sac3, stronger effect = lower value 0.975 | locus YDR162C, strain NBP2, stronger effect = lower value 0.95 | locus YDR195W, strain ref2 0.978 | locus YDR297W, strain sur2, stronger effect = lower value 0.99 | locus YDR318W, strain mcm21, stronger effect = lower value 0.999 | locus YDR334W, strain swr1, stronger effect = lower value 0.992 | locus YDR335W, strain msn5, stronger effect = lower value 0.992 | locus YDR388W, stronger effect = lower value 0.99 | locus YDR392W, strain spt3, stronger effect = lower value 1 | locus YDR502C, strain sam2, stronger effect = lower value 0.991 | locus YEL003W, strain gim4, stronger effect = lower value 0.998 | locus YEL037C, strain rad23, stronger effect = lower value 1 | locus YEL061C, strain CIN8 (second series), stronger effect = lower value 1 | locus YEL061C, strain CIN8, stronger effect = lower value 0.984 | locus YER015W, strain faa2, stronger effect = lower value 0.992 | locus YER016W, strain bim1, stronger effect = lower value 1 | locus YER110C, stronger effect = lower value 0.982 | locus YER111C, strain swi4, stronger effect = lower value 0.988 | locus YER155C, strain BEM2 (second series), stronger effect = lower value 0.991 | locus YER155C, strain BEM2, stronger effect = lower value 0.992 | locus YER167W, strain BCK2, stronger effect = lower value 0.989 | locus YFR010W, strain ubp6, stronger effect = lower value 1 | locus YGL078C, strain dbp3, stronger effect = lower value 0.99 | locus YGL086W, strain mad1, stronger effect = lower value 1 | locus YGL167C, strain pmr1, stronger effect = lower value 1.02 | locus YGL173C, strain kem1, stronger effect = lower value 0.974 | locus YGL227W, strain vid30, stronger effect = lower value 0.997 | locus YGL240W, strain doc1, stronger effect = lower value 0.991 | locus YGL248W, strain PDE1, stronger effect = lower value 0.98 | locus YGL253W, strain hxk2, stronger effect = lower value 0.994 | locus YGR078C, strain PAC10, stronger effect = lower value 0.99 | locus YGR135W, strain pre9, stronger effect = lower value 0.978 | locus YGR229C, strain SMI1, stronger effect = lower value 0.995 | locus YGR252W, strain gcn5, stronger effect = lower value 1.03 | locus YHR013C, strain ard1, stronger effect = lower value 0.987 | locus YHR027C, strain rpn1, stronger effect = lower value 0.987 | locus YHR030C, strain SLT2, stronger effect = lower value 0.997 and 0.963 | locus YHR079C, strain IRE1 (second series), stronger effect = lower value 0.996 | locus YHR079C, strain IRE1, stronger effect = lower value 0.976 | locus YHR094C, strain hxt1, stronger effect = lower value 0.987 | locus YHR129C, strain ARP1, stronger effect = lower value 0.993 | locus YHR142W, strain chs7, stronger effect = lower value 0.983 | locus YHR200W, strain rpn10, stronger effect = lower value 0.99 | locus YIL066C, strain RNR3, stronger effect = lower value 0.996 | locus YIL073C, strain SPO22, stronger effect = lower value 1.01 | locus YIL125W, strain kgd1, stronger effect = lower value 0.995 | locus YIR030C, strain dcg1, stronger effect = lower value 0.989 | locus YJL092W, strain hpr5, stronger effect = lower value 1 | locus YJL095W, strain BCK1 (second series), stronger effect = lower value 1 | locus YJL095W, strain BCK1, stronger effect = lower value 1 and 0.963 | locus YJL115W, strain asf1, stronger effect = lower value 0.997 | locus YJL129C, strain trk1, stronger effect = lower value 0.98 | locus YJL134W, strain LCB3, stronger effect = lower value 0.982 | locus YJL154C, strain vps35, stronger effect = lower value 0.988 | locus YJL164C, strain tpk1, stronger effect = lower value 1.01 | locus YJL166W, strain qcr8, stronger effect = lower value 0.989 | locus YJL168C, strain set2, stronger effect = lower value 0.996 | locus YJL187C, strain SWE1 (second series), stronger effect = lower value 0.98 | locus YJL187C, strain SWE1, stronger effect = lower value 1 | locus YJR043C, strain POL32, stronger effect = lower value 1.03 | locus YJR066W, strain TOR1, stronger effect = lower value 0.943

Reference: PubChem BioAssay AID1159580 (chemical genetic matrix, 2015)
